Bioassay records from PubChem.
Rows were chosen to be rich in hits. Some 0.34% of all compounds tested hit in one or more screens of this group.
miR-21 reporter = qHTS Assay for Modulators of miRNAs and/orActivators of miR-21; HeLa miR-21 FLuc reporter, luciferase, 48 h; Potency, µM (highest dose often 38.3 µM), for inactives: at the top dose activity change, positive = activation, usual class: activators; 340,000 tested, under 10 active; AID 2288, 2010;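 note: % of control where 0% means no effect; miR-21 action dims this reporter so a rising signal means less miR-21 action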
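Using DMEM plus 10% FBS, HeLa miR-21-FLuc cells are incubated with test compounds (final up to about 40uM) for 48 hours; firefly luciferase signal is then imaged following reagent-mediated lysis.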
Vif-A3F inh = qHTS for Inhibitors of Vif-A3F Interactions: qHTS | AID 602313, 2012 | 390,000 compounds, 0.2% hits | Potency, µM (doses to about 46.1 µM), for inactives: top-dose activity, negative = active | HeLa A3F-eYFP + Vif (tagged APOBEC3F with the HIV-1 protein that degrades it), YFP fluorescence increase; note: potency is the fitted concentration of half-maximal effect; % of control where 0% means no effect; nearly all actives have a fitted effect of over 65% in size
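HeLa cells stably expressing Vif plus C-terminally eYFP-tagged A3F were seeded, incubated overnight at 37 deg C, dosed with compound, incubated overnight again at 37 deg C. Yellow fluorescence (Ex 488/Em 500-530) reported blocked Vif-mediated A3F-eYFP degradation.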
Vif-APOBEC3G blk = qHTS for Inhibitors of Vif-A3G Interactions: qHTS. Potency, µM (titrated, usually from 46.1 µM), for the others: at the top dose activity, negative = active, hits mostly inhibitors. HeLa A3G-eYFP + Vif (tagged APOBEC3G with the HIV-1 protein that degrades it), YFP fluorescence, overnight. DNA dC->dU-editing enzyme APOBEC-3G (Homo sapiens), Q9HC16. AID 602310, 2012. 410,000 compounds, 0.076% hits; note: potency is the fitted concentration of half-maximal effect; % is set by controls: 0 for no effect and ±100 for the full control effect; nearly all actives have a fitted effect of over 60% in size
Target sequence (Q9HC16 whole entry, looked up): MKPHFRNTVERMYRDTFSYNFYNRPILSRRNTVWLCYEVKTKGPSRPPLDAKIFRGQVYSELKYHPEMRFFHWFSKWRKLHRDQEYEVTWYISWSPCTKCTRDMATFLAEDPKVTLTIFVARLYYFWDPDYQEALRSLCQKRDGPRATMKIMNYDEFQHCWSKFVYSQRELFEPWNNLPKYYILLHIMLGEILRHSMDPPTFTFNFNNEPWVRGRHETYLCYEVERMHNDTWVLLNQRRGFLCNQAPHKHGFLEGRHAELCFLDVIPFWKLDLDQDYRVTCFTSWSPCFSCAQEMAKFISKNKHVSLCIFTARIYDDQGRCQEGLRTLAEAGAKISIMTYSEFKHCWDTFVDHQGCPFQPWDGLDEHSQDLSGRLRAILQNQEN
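Read-out is eYFP fluorescence (Ex 488/Em 500-530) from Vif-expressing HeLa A3G-eYFP cells; more signal means A3G escaped Vif-mediated degradation. Cells plated overnight, compound pinned in, incubated overnight at 37 deg C.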
Epigenetic reg = Quantitative High-Throughput Screen for Regulators of Epigenetic Control; murine LDR cells, GFP reporter derepression, 30 h; Potency, µM (titrated, usually from 53.9 µM), for inactives: at the highest dose GFP activation, most hits filed as activators; 280,000 compounds, 0.2% hits; note: potency is the fitted concentration of half-maximal effect; % of control where 0% means no effect; nearly all actives have a fitted effect of over 60% in size
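Readout is the number of GFP-expressing murine LDR cells, counted by cytometry following washing. Cells were treated with compound for 30 h at 37 C; the stably integrated CMV-GFP locus is normally silent.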
Starred values were filed as active, the others as inactive. Calls come from the whole dose curve; as a rule, active = well fitted curve in the direction sought with a large enough effect; inconclusive = small, poorly fitted or top-dose-only effect, or another doubt; inactive = no such curve, though single readings can be large; an effect the other way counts as inactive or inconclusive.

For C/C(=N\NC(=S)NCc1ccccc1)c1ccccc1 the results were miR-21 reporter -43%, Vif-A3F inh inconclusive, Vif-APOBEC3G blk 1% and Epigenetic reg 7%.
`CSc1nsc(/C=C/Nc2ccc(F)cc2F)c1C#N` gave miR-21 reporter -10%, Vif-A3F inh inconclusive, Vif-APOBEC3G blk inconclusive and Epigenetic reg 4µM*.
Screening COC(=O)C1C2CC3c4[nH]c5cc(OC)ccc5c4CCN3CC2CC(OC(=O)CC(C)=O)C1OC (stereo not given) returned Vif-A3F inh 25µM* and Vif-APOBEC3G blk inconclusive.
COc1cc(OC)c(NC(=O)N2CC=C(c3c[nH]c4ccccc34)CC2)cc1Cl was read as miR-21 reporter -9%, Vif-A3F inh inconclusive, Vif-APOBEC3G blk inconclusive and Epigenetic reg inconclusive.
Screening CC[n+]1ccccc1/C=C/c1ccc(N(C)C)cc1 returned miR-21 reporter inconclusive, Vif-A3F inh 22µM*, Vif-APOBEC3G blk inconclusive and Epigenetic reg 16µM*.
Screening N#C/C(=C\c1ccc(Sc2ccccc2)o1)c1nc2ccccc2[nH]1 returned miR-21 reporter -55%, Vif-A3F inh inconclusive, Vif-APOBEC3G blk inconclusive and Epigenetic reg inconclusive.
For COc1ccc(-c2nc3c4ccccc4ccn3c2Cc2ccsc2)cc1OC the results were Vif-APOBEC3G blk 8.9µM*.
Screening CCCCC(CC)CNC(=O)CN(C)S(=O)(=O)c1ccc2c(c1)c(=O)n(C)c(=O)n2C (stereo not given) returned miR-21 reporter 8%, Vif-A3F inh -5%, Vif-APOBEC3G blk 1% and Epigenetic reg -1%.
O=[N+]([O-])/C=C\c1ccc(N2CCCC2)c(F)c1 was read as miR-21 reporter inconclusive, Vif-A3F inh 25µM*, Vif-APOBEC3G blk inconclusive and Epigenetic reg 1%.
`CC1=C/C(=N\NC(=S)NCc2ccccc2)CC1` gave miR-21 reporter -25%, Vif-A3F inh inconclusive, Vif-APOBEC3G blk -1% and Epigenetic reg 13µM*.
`CN(C)c1ccc(/C=C/c2cc[n+]([O-])cc2)cc1` gave miR-21 reporter -47% and Epigenetic reg 0%.
`Cc1nc2ccccc2oc1=O` gave Epigenetic reg 1%.
Screening COc1cccc(/C(O)=C/c2nc3ccc(C(=O)NCCc4ccc(Cl)cc4)cc3[nH]c2=O)c1 returned miR-21 reporter -17%, Vif-A3F inh 5µM*, Vif-APOBEC3G blk inconclusive and Epigenetic reg 7.9µM*.
COc1ccc(C(=O)c2sc3nc4c(c(C(F)(F)F)c3c2N)CN(C(C)=O)CC4)cc1OC was read as miR-21 reporter 1%, Vif-A3F inh 22µM*, Vif-APOBEC3G blk inconclusive and Epigenetic reg 4%.
`Cc1ccc(C)c(NC(=O)C(Cc2ccccc2)n2cccc2)c1` (stereo not given) gave miR-21 reporter inconclusive, Vif-A3F inh -3%, Vif-APOBEC3G blk 3% and Epigenetic reg 1%.
Screening CCCCCCc1cc2cc(S(=O)(=O)c3ccc(F)cc3)c(=O)oc2cc1O returned miR-21 reporter -4%, Vif-A3F inh 3%, Vif-APOBEC3G blk -6% and Epigenetic reg 1%.
For O=C(NCc1ccco1)c1cccc2c1C(=O)c1ccc(N3CCC(Cc4ccccc4)CC3)cc1S2(=O)=O the results were Vif-A3F inh 10µM* and Vif-APOBEC3G blk inconclusive.
COc1ccc2[nH]c3c(c2c1)CCNC3c1ccc([N+](=O)[O-])o1 (stereo not given) was read as miR-21 reporter 5%, Vif-A3F inh 25µM* and Vif-APOBEC3G blk inconclusive.
For CCCCOc1ccc(C(C)NC(=O)c2cccc(Nc3nc4ccccc4n4nnnc34)c2)cc1 (stereo not given) the results were miR-21 reporter 1%, Vif-A3F inh inconclusive, Vif-APOBEC3G blk -2% and Epigenetic reg 14%.
COC(=O)c1cc(Nc2nc3ccccc3nc2NS(=O)(=O)c2ccc(C)cc2)ccc1Cl was read as miR-21 reporter -43%, Vif-A3F inh 11µM*, Vif-APOBEC3G blk -7% and Epigenetic reg 13%.
Cc1cc(C)nc(NN2C(=O)/C(=C/c3ccccc3)SC2=S)n1 was read as miR-21 reporter 1%, Vif-A3F inh -12%, Vif-APOBEC3G blk 1% and Epigenetic reg -3%.
For CC(=O)N1CCc2nc3sc(C(=O)c4ccc(F)cc4)c(N)c3c(C(F)(F)F)c2C1 the results were miR-21 reporter 26%, Vif-A3F inh 13µM*, Vif-APOBEC3G blk inconclusive and Epigenetic reg inconclusive.
For CCOC(=O)c1ccc(-c2ccc(/C=C(\C#N)c3nc4ccc(C)cc4[nH]3)o2)cc1 the results were miR-21 reporter -42% and Epigenetic reg 1.6µM*.
`CC(=O)NC(c1cc(Cl)c2ccccc2c1O)C(C)C` (stereo not given) gave Vif-A3F inh 4% and Vif-APOBEC3G blk inconclusive.
For O=C(NCCc1ccc(Cl)cc1)c1ccc2nc[nH]c2c1 the results were miR-21 reporter -33%, Vif-A3F inh 8%, Vif-APOBEC3G blk 0% and Epigenetic reg 1%.
`O=C1c2cccc3c([N+](=O)[O-])ccc(c23)C(=O)N1O` gave miR-21 reporter 6%, Vif-A3F inh 5µM* and Vif-APOBEC3G blk 11µM*.
Screening CCCCCCc1cc2cc(-c3nnc(-c4cc(OC)c(OC)c(OC)c4)o3)c(=O)oc2cc1O returned miR-21 reporter -1%, Vif-A3F inh inconclusive, Vif-APOBEC3G blk inconclusive and Epigenetic reg 4%.
`N#Cc1cccc(NC(=O)CSc2ccccc2)c1` gave miR-21 reporter -22%, Vif-A3F inh -11%, Vif-APOBEC3G blk 1% and Epigenetic reg -2%.
For COCCOC(=O)N1CCN(/[N+]([O-])=N/Oc2ccc([N+](=O)[O-])cc2[N+](=O)[O-])CC1 the results were Vif-APOBEC3G blk -3%.
`CCOc1ccc(CN2C(=O)c3ccccc3Sc3ccc(C(=O)NC4CCC(C)CC4)cc32)cc1` (stereo not given) gave miR-21 reporter -9%, Vif-A3F inh -9%, Vif-APOBEC3G blk -26% and Epigenetic reg 2%.
Screening Cc1nc(SCC(=O)Nc2ccc(Cl)cc2C(F)(F)F)[nH]c(=O)c1Cc1ccccc1 returned miR-21 reporter -1%, Vif-A3F inh -3%, Vif-APOBEC3G blk -7% and Epigenetic reg -1%.
`O=c1c[n+]([O-])c2ccccc2n1OCc1c(F)cccc1F` gave miR-21 reporter -7%, Vif-A3F inh -1%, Vif-APOBEC3G blk inconclusive and Epigenetic reg 13µM*.
For COc1ccc(N=C2NC(=O)/C(=C/c3ccc(O)c(OC)c3)S2)cc1 the results were miR-21 reporter -11%, Vif-A3F inh inconclusive, Vif-APOBEC3G blk inconclusive and Epigenetic reg 1%.
For CC(C)OCc1cc(CN2CCN(c3ccccc3)CC2)c(O)c2ncccc12 the results were miR-21 reporter inconclusive, Vif-A3F inh -27%, Vif-APOBEC3G blk -1% and Epigenetic reg 2µM*.
For COc1ccc2c3c(cccc13)C(=O)N(O)C2=O the results were miR-21 reporter 12%, Vif-A3F inh -3%, Vif-APOBEC3G blk -24% and Epigenetic reg 0%.
